# Giardia killer = kills Giardia lamblia; Giardia lamblia trophozoite viability; activity change, % at 7.66 µM, hits read low; 340,000 tested, 0.15% active; AID 540267; in the data active = activity change below about -80%; inconclusive = between about -30% and that limit;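 note: parasites exposed to compound for two days anaerobically before the ATP read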
#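 Giardia trophozoites, 100 cells per well, were exposed to compounds for 48 hrs at 37 deg C under anaerobic conditions; viability was then read as ATP content by bioluminescence after 15-30 min at room temperature.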
# TDP1 cell CPT = growth inhibition of DT40 Tdp1-/-;hTDP1 cells with camptothecin (screen for TDP1 inhibitors); chicken DT40 Tdp1-/-;hTDP1 cells + 20 nM CPT, ATP luminescence, 48 h; Potency, µM (top dose mostly 46.2 µM), for the others: at the highest dose activity change, negative = growth inhibition, usual class: inhibitors; 420,000 tested, 12% active; AID 686979; note: potency is the fitted concentration of half-maximal effect; nearly all actives have a fitted effect of over 55% in size
#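 Cell growth measured by CellTiter-Glo luminescence after a minimum 48 h, 37 C compound exposure with 20 nM CPT in Tdp1-knockout DT40 cells stably expressing hTDP1, seeded 400/well; qHTS titration format.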
# TDP1 block = blocks human tyrosyl-DNA phosphodiesterase 1; Q9NUW8; recombinant TDP1, AlphaScreen DNA substrate cleavage; Potency, µM (top dose mostly 130 µM), for inactives: top-dose activity change, negative = inhibition, actives largely listed as inhibitors; 350,000 tested, 0.28% active; note: potency is the fitted concentration of half-maximal effect; nearly all actives have a fitted effect of over 40% in size
# Target sequence (Q9NUW8 whole entry, looked up): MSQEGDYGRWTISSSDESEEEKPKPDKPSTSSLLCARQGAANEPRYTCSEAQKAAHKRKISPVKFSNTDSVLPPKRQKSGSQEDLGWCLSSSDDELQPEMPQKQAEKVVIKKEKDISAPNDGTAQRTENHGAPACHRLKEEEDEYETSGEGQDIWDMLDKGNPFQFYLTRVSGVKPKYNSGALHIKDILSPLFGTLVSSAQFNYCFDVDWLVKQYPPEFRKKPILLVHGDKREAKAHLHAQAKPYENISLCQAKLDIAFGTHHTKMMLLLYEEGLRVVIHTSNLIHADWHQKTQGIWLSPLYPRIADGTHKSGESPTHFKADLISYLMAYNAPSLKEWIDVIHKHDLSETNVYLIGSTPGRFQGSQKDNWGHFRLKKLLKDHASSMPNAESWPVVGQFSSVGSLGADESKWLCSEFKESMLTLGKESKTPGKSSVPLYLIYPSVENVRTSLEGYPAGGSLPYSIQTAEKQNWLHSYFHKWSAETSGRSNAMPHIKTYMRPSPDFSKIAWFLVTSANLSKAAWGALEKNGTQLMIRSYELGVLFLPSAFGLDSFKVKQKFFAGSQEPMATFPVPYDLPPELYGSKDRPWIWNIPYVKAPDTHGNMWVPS
#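 Compounds were preincubated with Tdp1 (1 nM final) for 15 min at room temperature before substrate (15 nM final) started a 5 min reaction; beads (10 ug/ml final) were then added for 10 min before AlphaScreen detection.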
# TDP1 cell noCPT = qHTS for Inhibitors of human tyrosyl-DNA phosphodiesterase 1 (TDP1): qHTS in cells in absence of CPT; DT40 Tdp1-/- hTDP1 cells, no CPT, ATP luminescence, 48 h; Potency, µM (highest dose often 46.2 µM), inactives show at the top dose activity change, negative = growth inhibition, usual class: inhibitors; 420,000 tested, 15% active; AID 686978, 2013; note: potency is the fitted concentration of half-maximal effect; nearly all actives have a fitted effect of over 55% in size
#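 Chicken DT40 Tdp1-/- cells stably complemented with human TDP1 were seeded at 400 cells/well with DMSO in place of 20 nM camptothecin. After compound pinning, cells grew at least 48 hr at 37 °C; viability read by CellTiter-Glo luminescence.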
# IL1B secr inh = blocks inflammasome-driven IL-1 beta release. THP-1 LPS/ATP IL-1B secretion, AlphaLISA, 16 h; active compounds read low. activity change, % at 57.5 µM. 360,000 tested, 4.7% active; in the data active = activity change below about -50%; inconclusive = mostly about -30% to -49%
#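 Secreted IL-1B measured by AlphaLISA bead assay after 16 h compound exposure of THP-1 cells; compounds (final up to 57.5 uM) added 1 h before LPS (250 ng/mL) and ATP (1.25 mM) stimulation; lower signal means less secretion.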
# ELG1 repair inh = inhibitors of ELG1-dependent DNA repair in HEK293T cells | AID 504467 | 330,000 tested, 2.3% active | HEK293T ELG1-luciferase reporter, luminescence, 16 h; DNA damage induced by 5-fluorouridine | Potency, µM (titrated, usually from 46.1 µM), without a hit: at the top dose activity change, negative = inhibition, actives largely listed as inhibitors; note: potency is the fitted concentration of half-maximal effect; nearly all actives have a fitted effect of over 55% in size
#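 DMSO vehicle served as the neutral condition. Each well held 2,000 cells given 5-fluorouridine plus compound; after 16 hr at 37 °C/5% CO2, ONE-Glo was added and luciferase measured 30 min later.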
# Starred values were filed as active, the others as inactive; ? = inconclusive; . = no result shown; [ ] = another dose, or the depositor's remark. Hits are enriched below; roughly 19% of the tested compounds scored in any of these assays. Unless noted, calls come from the whole dose curve; as a rule, active = well fitted curve in the direction sought with a large enough effect; inconclusive = small, poorly fitted or top-dose-only effect, or another doubt; inactive = no such curve, though single readings can be large; an effect the other way counts as inactive or inconclusive. % is set by controls: 0 for no effect and ±100 for the full control effect.
SMILES,Giardia killer,TDP1 cell CPT,TDP1 block,TDP1 cell noCPT,IL1B secr inh,ELG1 repair inh
COc1ccc(C2NC(=O)NC(C)=C2C(=O)OCc2ccc3c(c2)OCO3)cc1OC (stereo not given),?,?,2%,?,-15,10µM*
Cc1ncccc1C(=O)N1CCCC(C(=O)c2ccc3c4c(cccc24)CC3)C1 (stereo not given),-8,?,-3%,?,-6,?
O=C(Cn1ccc([N+](=O)[O-])n1)NCc1ccccc1,-2,8%,.,-1%,16,.
O=C1CCCC2=C1C1(CCOCC1)N=C(Nc1nc3ccccc3o1)N2,.,.,-5%,.,.,.
O=C(N/C(=C/c1ccc([N+](=O)[O-])cc1)C(=O)N1CCCC1)c1ccccc1,21,-4%,.,-5%,26,17%
COc1cc(Cl)ccc1OC1(C)CCN(Cc2ccc3ccccc3c2)C1 (stereo not given),.,?,.,23µM*,13,.
O=C(Nc1ccnn1C1CCN(C(=O)c2ccc(F)cc2)CC1)C1CCOC1 (stereo not given),-10,3%,2%,9%,0,16%
CSc1ccc(/C=C(\C#N)C(=O)NC2CCCCC2C)cc1 (stereo not given),?,?,8%,10µM*,-120*,-16%
N#Cc1nc(/C=C/c2ccc(F)cc2)oc1N1CCCCC1,.,?,0%,?,.,.
C[C@@H](C(=O)O)c1ccc(-c2ccccc2)c(F)c1,.,5%,11%[56.1 µM],2%,.,.
COc1ccc(N2CC(O)=C(c3nc(-c4ccccc4)cs3)C2=N)cc1,7,?,0%,21µM*,38,-8%
CCCCCCCc1c(O)nc(SCCN(C)C)[nH]c1=O,9,7%,.,0%,-51*,?
Cc1ccc(-n2c(=O)c3oc4ccccc4c3n(CC(=O)Nc3ccccc3)c2=O)cc1C,.,-16%,0%,-4%,.,.
CCOc1ccc(NC(=S)Nc2ccccc2C2(C)CC2)cc1,3,?,0%,8.2µM*,?,?
OCCNCCCOc1cccc(Cl)c1Cl,.,0.19µM*,17%[56.1 µM],0.21µM*,.,.
COc1cccc(OC)c1C(=O)NNS(=O)(=O)c1ccc2ccccc2c1,1,-9%,1%,1%,19,12%
COc1ccccc1CCNC(=O)C(=O)NCC(c1cccs1)S(=O)(=O)c1ccc(C)cc1 (stereo not given),.,15µM*,-3%,21µM*,.,.
COc1ccccc1Cc1c(-c2cccc(Cl)c2)nc2ccc(Cl)cn12,.,23µM*,.,18µM*,2,.
c1ccc(COc2cccc(CNCc3cccnc3)c2)cc1,0,-23%,3%,?,-1,3%
COc1ccc(C(C(=O)Nc2ccc3c(c2)OCCO3)n2c(=O)c(-c3cc4ccccc4[nH]3)nc3ccccc32)cc1 (stereo not given),.,?,.,?,-13,.
Cc1ccc2[nH]c3ccccc3c(=O)c2c1,-4,12µM*,.,12µM*,-16,?
O=C(C1CC1)N1CCc2cc(Br)cc(S(=O)(=O)N3CCN(c4cccc(C(F)(F)F)c4)CC3)c21,.,?,3%,8.2µM*,.,.
O=S(=O)(c1ccccc1)c1cc(O)ccc1O,29,3.3µM*,6%,7.3µM*,0,6%
COC(=O)c1ccc(C23CC4(C2)[C@H](CN(C)[C@@H]4c2ccccc2)C3c2ccc(Cl)nc2)cc1 (stereo not given in full),12,?,13%,15µM*,4,-7%
COc1ccc(C(=O)C2CCN(CC(=O)Nc3cc(C)cc(C)c3)CC2)cc1,-10,?,0%,?,-22,-27%

# Bioassay records from PubChem BioAssay.
